From PubChem BioAssay (EPA / NIEHS)
The source made the active and inactive calls. How the source made its calls: active means hit-call score of the fitted dose curve at least 0.9, where 1 is the maximum; inactive means score below 0.9.

Experiments:
[1] = ATG_CRE_CIS: Attagene CIS-FACTORIAL HepG2 Assay for human cAMP Responsive Element (CRE) binding protein 3 (AID 2282926); conditions: HepG2 CRE cis-reporter, Attagene multiplexed mRNA; actives raise or lower the signal
Outline: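 Readout: fluorescently labelled reporter transcripts resolved by capillary electrophoresis after RT-PCR, taken 24 h post-dosing in transfected HepG2. Endogenous transcription factor activity drives each cis-element reporter; gain or loss of signal fitted relative to DMSO control.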

[2] = biological target: CCAAT/enhancer-binding protein beta (Homo sapiens) (UniProt P17676); experiment: ATG_C_EBP_CIS: Attagene CIS-FACTORIAL HepG2 Assay for human CCAAT/Enhancer Binding Protein (C/EBP) beta (AID 2282927); conditions: HepG2 Attagene cis-factorial transcription factor reporter; actives raise or lower the signal
Chain of CCAAT/enhancer-binding protein beta (Homo sapiens) (P17676 whole entry, looked up): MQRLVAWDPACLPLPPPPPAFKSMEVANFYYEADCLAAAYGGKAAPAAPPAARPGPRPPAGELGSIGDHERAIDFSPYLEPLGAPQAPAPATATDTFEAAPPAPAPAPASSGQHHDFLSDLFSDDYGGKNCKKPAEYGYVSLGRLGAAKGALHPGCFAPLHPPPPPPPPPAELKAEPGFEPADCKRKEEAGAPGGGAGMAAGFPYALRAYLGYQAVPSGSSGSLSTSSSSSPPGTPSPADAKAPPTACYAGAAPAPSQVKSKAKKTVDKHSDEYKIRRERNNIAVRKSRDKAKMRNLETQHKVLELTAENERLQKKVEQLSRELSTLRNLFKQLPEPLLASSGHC
Outline: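 HepG2, transient MRTU transfection, 24 h treatment. RT-PCR plus CE fluorescence; DMSO negative control, bidirectional fit.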

[3] = ATG_CMV_CIS: Attagene CIS-FACTORIAL HepG2 Assay for human CMV (Internal Marker) (AID 2282928); conditions: HepG2 CMV promoter reporter, transcription factor profiling; actives raise or lower the signal;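 further: endpoint acts as a background internal control marker rather than a target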
Outline: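 Reporter transcripts from transfected HepG2 cells are isolated after 24 h of chemical dosing, reverse-transcribed and amplified. Fragments labeled with 6-FAM are cut with HpaI and quantified by capillary electrophoresis; DMSO defines baseline.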

[4] = ATG_DR4_LXR_CIS: Attagene CIS-FACTORIAL HepG2 Assay for human Liver X Receptor (LXR), DR4 submotif (AID 2282929); conditions: HepG2 Attagene DR4 cis-reporter, mRNA transcription; actives raise or lower the signal
Outline: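 Transiently transfected HepG2 liver cells; cis-regulated reporters; 24 h dosing. RT-PCR plus CE read-out of reporter mRNA. DMSO baseline, bidirectional curve fitting.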

[5] = biological target: Aryl hydrocarbon receptor (Homo sapiens) (UniProt P35869); experiment: ATG_Ahr_CIS: Attagene CIS-FACTORIAL HepG2 Assay for human Aryl Hydrocarbon Receptor (Ahr) (AID 2282930); conditions: HepG2 AhR cis-factorial reporter transcription; actives raise or lower the signal
Chain of Aryl hydrocarbon receptor (Homo sapiens) (P35869 whole entry, looked up): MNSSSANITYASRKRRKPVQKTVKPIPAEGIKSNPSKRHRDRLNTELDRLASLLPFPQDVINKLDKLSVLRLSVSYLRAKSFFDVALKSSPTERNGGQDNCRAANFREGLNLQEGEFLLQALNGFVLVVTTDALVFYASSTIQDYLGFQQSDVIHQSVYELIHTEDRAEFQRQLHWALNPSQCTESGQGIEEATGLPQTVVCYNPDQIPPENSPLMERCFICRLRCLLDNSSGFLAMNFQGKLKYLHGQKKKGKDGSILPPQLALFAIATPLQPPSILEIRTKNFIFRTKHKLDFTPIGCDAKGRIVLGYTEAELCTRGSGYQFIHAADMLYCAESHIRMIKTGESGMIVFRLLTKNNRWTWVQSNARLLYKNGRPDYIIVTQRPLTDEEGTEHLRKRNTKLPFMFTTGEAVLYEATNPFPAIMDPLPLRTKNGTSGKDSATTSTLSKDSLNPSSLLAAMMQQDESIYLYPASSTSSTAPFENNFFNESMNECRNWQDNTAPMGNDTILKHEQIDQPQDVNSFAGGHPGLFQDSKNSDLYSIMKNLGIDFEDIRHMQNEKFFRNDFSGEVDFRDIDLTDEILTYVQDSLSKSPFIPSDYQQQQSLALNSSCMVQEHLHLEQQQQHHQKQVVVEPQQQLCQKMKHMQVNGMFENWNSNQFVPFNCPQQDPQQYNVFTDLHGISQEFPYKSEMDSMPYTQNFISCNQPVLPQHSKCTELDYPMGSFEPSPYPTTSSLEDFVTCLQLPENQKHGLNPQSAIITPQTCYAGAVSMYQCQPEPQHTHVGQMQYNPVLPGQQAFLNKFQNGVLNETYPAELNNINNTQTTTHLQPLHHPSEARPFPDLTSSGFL
Outline: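 Endogenous factor activity is tracked through cis-promoter reporter units transfected into HepG2 cells. Transcript levels at 24 h are read by fluorescent RT-PCR and capillary electrophoresis, with activity in either direction scored relative to DMSO.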

[6] = ATG_AP_1_CIS: Attagene CIS-FACTORIAL HepG2 Assay for human Activator Protein 1 (AP-1) (AID 2282931); conditions: HepG2 Attagene cis-factorial AP-1 reporter mRNA; actives raise or lower the signal
Outline: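 We transfected HepG2 cells transiently with a set of cis-regulated reporter transcription units, dosed them for 24 h, and quantified reporter mRNA via RT-PCR and capillary electrophoresis, scoring gain or loss of signal relative to DMSO.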

[7] = ATG_AP_2_CIS: Attagene CIS-FACTORIAL HepG2 Assay for human Activator Protein 2 (AP-2) (AID 2282932); conditions: HepG2 AP-2 cis-reporter, Attagene transcription factor profiling; actives raise or lower the signal
Outline: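 Liver-derived HepG2 line, cis-reporter system measuring endogenous factors; 24 h dosing; reporter mRNA detected by fluorescent RT-PCR and capillary electrophoresis.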

[8] = ATG_BRE_CIS: Attagene CIS-FACTORIAL HepG2 Assay for human Bone Morphogenetic Protein (BMP) Response Element (BRE) (AID 2282933); conditions: HepG2 BMP response element reporter, Attagene transcription factor profiling; actives raise or lower the signal
Outline: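 Read-out: reporter mRNA induction quantified by RT-PCR and capillary electrophoresis after 24 h chemical exposure of transfected HepG2 cells. Endogenous factor activity on the BMP response element; gain or loss fitted against DMSO baseline.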

[9] = biological target: Transcription factor E2F1 (Homo sapiens) (UniProt Q01094); experiment: ATG_E2F_CIS: Attagene CIS-FACTORIAL HepG2 Assay for human E2F Transcription Factor 1 (AID 2282935); conditions: HepG2 Attagene cis-reporter, E2F reporter RNA transcripts; actives raise or lower the signal
Chain of Transcription factor E2F1 (Homo sapiens) (Q01094 whole entry, looked up): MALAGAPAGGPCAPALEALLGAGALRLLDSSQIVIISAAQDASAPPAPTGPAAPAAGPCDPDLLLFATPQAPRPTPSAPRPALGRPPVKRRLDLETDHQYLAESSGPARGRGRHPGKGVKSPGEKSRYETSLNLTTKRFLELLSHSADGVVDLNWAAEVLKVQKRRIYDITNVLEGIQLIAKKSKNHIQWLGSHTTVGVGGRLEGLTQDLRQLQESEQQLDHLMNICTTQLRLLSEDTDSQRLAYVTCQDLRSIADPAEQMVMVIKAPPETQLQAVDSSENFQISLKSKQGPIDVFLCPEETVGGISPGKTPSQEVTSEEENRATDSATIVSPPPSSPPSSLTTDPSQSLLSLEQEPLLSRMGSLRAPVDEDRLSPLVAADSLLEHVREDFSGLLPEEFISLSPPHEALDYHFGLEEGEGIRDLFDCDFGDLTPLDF
Outline: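 Liver-derived HepG2 cells expressing transfected promoter-driven reporter units received test chemical for 24 hours. Signal gains or losses were fitted bidirectionally against DMSO.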

[10] = ATG_M_61_CIS: Attagene CIS-FACTORIAL HepG2 Assay for M61 Transcription Factor (Internal Marker) (AID 2282937); conditions: HepG2 Attagene CIS-FACTORIAL M61 internal marker reporter; actives raise or lower the signal
Outline: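 Multiplexed reporter mRNA assay, HepG2 human hepatoma cells, 24 h treatment. Signal: FAM-labelled, HpaI-digested RT-PCR fragments by CE. Fit: bidirectional, baseline DMSO.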

[11] = ATG_EGR_CIS: Attagene CIS-FACTORIAL HepG2 Assay for human Early Growth Response 1 (EGR1) (AID 2282938); conditions: HepG2 Attagene CIS-FACTORIAL EGR reporter mRNA; actives raise or lower the signal
Outline: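 Multiplexed cis-reporter system in human hepatoma HepG2 cells, transiently transfected. Cells are dosed for 24 h; reporter transcripts are amplified, fluorescently tagged and sized by capillary electrophoresis, with DMSO as negative control.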

[12] = ATG_M_19_CIS: Attagene CIS-FACTORIAL HepG2 Assay for M19 Transcription Factor (Internal Marker) (AID 2282939); conditions: HepG2 Attagene CIS-FACTORIAL M19 internal marker reporter; actives raise or lower the signal
Outline: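 Readout: fluorescent reporter-transcript fragments by capillary electrophoresis after RT-PCR. Human HepG2 liver cells carried transfected MRTU constructs reporting endogenous transcription-factor activity; exposure 24 h. Gain or loss of signal fitted relative to DMSO.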

[13] = ATG_ERE_CIS: Attagene CIS-FACTORIAL HepG2 Assay for Estrogen Response Element (ERE) (AID 2282940); conditions: HepG2 ERE cis-reporter, Attagene RNA transcript; actives raise or lower the signal
Outline: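 Readout: reporter mRNA induction by RT-PCR, FAM-labelled primer extension, HpaI digestion and capillary electrophoresis, 24 h after dosing transfected HepG2 cells. Endogenous transcription factors act on cis-element-regulated reporters. Gain or loss fitted against DMSO.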

[14] = ATG_Ets_CIS: Attagene CIS-FACTORIAL HepG2 Assay for human Erythroblast Transformation Specific (ETS) (AID 2282941); conditions: HepG2 ETS cis-reporter transcription, actives raise or lower the signal
Outline: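 Bidirectional fit versus DMSO of reporter mRNA signal, detected by RT-PCR and capillary electrophoresis in HepG2 cells transiently transfected with cis-element reporters and dosed 24 h.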

[15] = biological target: Hepatocyte nuclear factor 3-beta (Homo sapiens) (UniProt Q9Y261); experiment: ATG_FoxA2_CIS: Attagene CIS-FACTORIAL HepG2 Assay for human Forkhead box A2 (FOXA2) (AID 2282942); conditions: HepG2 cis-reporter transcription factor activity, 24 h; actives raise or lower the signal
Chain of Hepatocyte nuclear factor 3-beta (Homo sapiens) (Q9Y261 whole entry, looked up): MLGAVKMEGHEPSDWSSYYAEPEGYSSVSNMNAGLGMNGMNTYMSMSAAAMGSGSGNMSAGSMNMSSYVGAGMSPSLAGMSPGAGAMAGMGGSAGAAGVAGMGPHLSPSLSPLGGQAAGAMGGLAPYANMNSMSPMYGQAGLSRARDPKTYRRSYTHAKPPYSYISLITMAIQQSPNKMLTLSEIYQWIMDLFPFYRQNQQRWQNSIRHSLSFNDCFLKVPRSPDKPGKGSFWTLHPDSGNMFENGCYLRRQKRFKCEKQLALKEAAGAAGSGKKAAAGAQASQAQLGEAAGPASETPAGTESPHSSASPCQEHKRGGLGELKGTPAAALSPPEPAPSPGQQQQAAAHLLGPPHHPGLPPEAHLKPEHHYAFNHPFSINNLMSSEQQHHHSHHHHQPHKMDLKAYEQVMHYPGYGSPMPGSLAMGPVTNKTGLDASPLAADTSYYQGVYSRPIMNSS
Outline: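 Multiplexed cis-element reporter assay in transiently transfected HepG2. Twenty-four hours post-dosing, RNA was reverse-transcribed, amplified, FAM-labelled, HpaI-digested and separated by CE. Activity gain or loss relative to DMSO.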

[16] = ATG_FoxO_CIS: Attagene CIS-FACTORIAL HepG2 Assay for human Forkhead box O (FoxO) (AID 2282943); conditions: HepG2 Attagene cis-reporter, FoxO element, mRNA; actives raise or lower the signal
Outline: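 Transfected HepG2 reporter cells exposed to test chemical for 24 h; reporter RNA measured by reverse transcription, PCR and fluorescent capillary electrophoresis; curves fitted for increases and decreases against DMSO.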

[17] = ATG_GATA_CIS: Attagene CIS-FACTORIAL HepG2 Assay for human GATA Binding Protein (AID 2282944); conditions: HepG2 GATA cis-element reporter, Attagene multiplex mRNA; actives raise or lower the signal
Outline: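 Read-out: fluorescent reporter mRNA fragments resolved by capillary electrophoresis after RT-PCR. Human liver HepG2 cells carried transiently transfected cis-regulated reporter constructs; chemicals incubated 24 h; gain or loss of signal fitted relative to DMSO.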

[18] = ATG_GLI_CIS: Attagene CIS-FACTORIAL HepG2 Assay for human Zinc Finger Protein GLI1 (AID 2282945); conditions: HepG2, Attagene cis-factorial reporter mRNA, GLI element; actives raise or lower the signal
Outline: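 Transiently transfected HepG2 cells report endogenous transcription factor activity via cis-element-driven reporter units. After 24 h compound exposure, reporter mRNA was measured by RT-PCR with capillary electrophoresis; bidirectional fitting against DMSO baseline.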

[19] = ATG_E_Box_CIS: Attagene CIS-FACTORIAL HepG2 Assay for human Enhancer Box (E-box) (AID 2282936); conditions: HepG2 E-box cis-reporter transcription, actives raise or lower the signal
Outline: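 In this cell-based setup, HepG2 cells bearing transfected promoter-driven reporter units were exposed to chemicals for 24 h; reporter transcripts were amplified, 6-FAM-labelled, cut with HpaI and sized by capillary electrophoresis.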

Measured: AC50

CC(C)(C)c1n[nH]c(=S)n(N)c1=O
inactive: [1] | [2] | [3] | [4] | [6] | [7] | [8] | [9] | [10] | [11] | [12] | [13] | [14] | [15] | [16] | [17] | [18]
active: [5] 23.9 µM

Clc1ccc2c(c1)C(N1CCNCC1)=Nc1ccccc1O2
inactive: [1] | [3] | [4] | [6] | [7] | [8] | [9] | [10] | [12] | [13] | [14] | [15] | [18]
active: [2] 51 µM | [5] 41.1 µM | [11] 26.6 µM

C=C(C)C(=O)OCc1ccccc1
inactive: [1] | [2] | [3] | [4] | [5] | [6] | [7] | [8] | [9] | [10] | [11] | [12] | [13] | [14] | [15] | [16] | [17] | [18]

CO[Si](C)(OC)c1ccccc1
inactive: [1] | [2] | [3] | [4] | [6] | [7] | [8] | [9] | [10] | [11] | [12] | [13] | [15] | [16] | [17] | [18]
active: [5] 130 µM

CC(CCO)CCc1ccccc1 (configuration not stated)
inactive: [1] | [2] | [3] | [4] | [5] | [6] | [7] | [8] | [9] | [10] | [11] | [12] | [14] | [15] | [16] | [17] | [18]
active: [13] 24.2 µM

CCCCNC(=O)NS(=O)(=O)c1ccc(C)cc1
inactive: [1] | [2] | [3] | [4] | [5] | [6] | [7] | [8] | [9] | [19] | [10] | [11] | [12] | [15] | [16] | [18]

Cc1ccc(O)c(C(C)(C)C)c1
active: [4] 100 µM | [6] 100 µM | [12] 148 µM | [18] 173 µM
inactive: [1] | [2] | [3] | [5] | [7] | [8] | [9] | [10] | [11] | [14] | [15] | [17]

BrC1CCC(Br)C(Br)CCC(Br)C(Br)CCC1Br (configuration not stated)
inactive: [1] | [2] | [4] | [5] | [7] | [8] | [9] | [10] | [12] | [13] | [15]
active: [3] 23.9 µM | [6] 36.2 µM | [11] 35.9 µM | [14] 143 µM | [16] 87 µM | [17] 66.3 µM | [18] 69.1 µM
